Screens as filed in PubChem BioAssay.
MITF inh: MITF inhibitors, primary screen, biochemical, AlphaScreen, human. Microphthalmia-associated transcription factor (Homo sapiens), O75030. AlphaScreen MITF homodimerization, bead proximity signal. inhibition, % at 2.6 µM. actives 0.91% (n = 650,000); in the data active = inhibition above about 50%
GPR151 ag: activators of human GPR151, primary screen, cell-based, PathHunter beta-arrestin, luminescence; PathHunter beta-arrestin GPR151 cells; AID 1508602, 2020; activation, % at 11.2 µM; G-protein coupled receptor 151 (Homo sapiens), Q8TDV0; actives 1% (n = 650,000); in the data active = activation above about 4.9%
FBW7 activator: FBW7 E3 ligase activators, primary screen, biochemical, AlphaScreen, human | AlphaScreen FBW7–phospho-cyclin E peptide binding, activator screen | actives 0.13% (n = 650,000) | F-box/WD repeat-containing protein 7 (Homo sapiens), Q969H0 | normalized activity (activation), % at 26.1 µM; in the data active = normalized activity above about 1.9%;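 note: purified mutant Fbw7 with reduced substrate affinity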
Target sequence (Q969H0 whole entry, looked up): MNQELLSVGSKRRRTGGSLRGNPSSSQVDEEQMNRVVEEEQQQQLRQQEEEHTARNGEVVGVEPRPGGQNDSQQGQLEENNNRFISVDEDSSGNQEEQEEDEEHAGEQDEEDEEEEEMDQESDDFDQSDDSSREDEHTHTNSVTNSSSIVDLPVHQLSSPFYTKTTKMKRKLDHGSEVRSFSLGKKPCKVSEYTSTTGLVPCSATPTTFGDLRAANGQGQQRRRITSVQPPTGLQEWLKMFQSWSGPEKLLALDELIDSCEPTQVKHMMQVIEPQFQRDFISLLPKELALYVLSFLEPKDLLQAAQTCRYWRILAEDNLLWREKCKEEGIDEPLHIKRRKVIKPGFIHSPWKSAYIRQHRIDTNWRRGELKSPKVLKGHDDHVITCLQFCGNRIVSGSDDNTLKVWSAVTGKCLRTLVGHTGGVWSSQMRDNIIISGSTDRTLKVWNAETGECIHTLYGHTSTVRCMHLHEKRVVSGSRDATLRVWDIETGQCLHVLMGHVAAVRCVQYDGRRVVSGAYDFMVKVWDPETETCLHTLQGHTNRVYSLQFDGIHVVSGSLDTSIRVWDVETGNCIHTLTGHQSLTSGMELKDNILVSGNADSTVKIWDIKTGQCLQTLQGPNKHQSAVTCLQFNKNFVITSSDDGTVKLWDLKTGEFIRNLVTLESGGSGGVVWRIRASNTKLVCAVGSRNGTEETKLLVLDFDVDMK
TEAD-YAP inh: TEAD-YAP interaction inhibition, primary screen, TEAD-YAP interaction inhibitor project, luminescence, HEK-TIYL cells. TEAD-Gal4/YAP UAS-luciferase luminescence. inhibition, % at 9.12 µM. actives 1.4% (n = 640,000). AID 1259422, 2018; in the data active = inhibition above about 32%
GPR151 conf act: GPR151 activators, triplicate retest, confirmation, cell-based, PathHunter beta-arrestin, luminescence | shares compounds with GPR151 ag | GPR151 PathHunter beta-arrestin cells, 90 min; % of EA-reagent control over plate median | activation, % at 11.2 µM | 6,700 tested, under 10 active | AID 1508609, 2020;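 active = mean percent activation across replicates above the confirmation screen cutoff of 4.91%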
GPR119 ag: GPR119 activators in beta-arrestin cells, counter-screen for GPR151 activator project, cell-based, PathHunter beta-arrestin, luminescence, triplicate | actives 0.3% (n = 6,700) | activation, % at 11.2 µM | 90 min; 0 = compound-well median, 100 = enzyme-acceptor control | shares compounds with GPR151 ag;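 active = mean percent activation in the counterscreen above 29.09%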;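 note: counterscreen on off-target GPR119 to flag nonselective hits from the GPR151 activator screen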
Hits are given with their value. In the library only some 3.5% were active in any assay of this set; here they are far more common.

Screening COc1ccc(C2C([N+](=O)[O-])=C(N)Oc3c2c(=O)oc2ccccc32)cc1OC (configuration not stated) returned MITF inh inactive, GPR151 ag inactive, FBW7 activator inactive and TEAD-YAP inh inactive.
For O=C(c1ccccc1)c1cc(Cl)ccc1NC(=O)c1cc(-c2ccccc2)nc2ccccc12 the results were MITF inh inactive, GPR151 ag inactive, FBW7 activator inactive and TEAD-YAP inh inactive.
`CCN1CCN(Cc2cc(Br)cc(OC)c2O)CC1` gave MITF inh inactive, GPR151 ag 6.6, FBW7 activator inactive, TEAD-YAP inh inactive, GPR151 conf act inactive and GPR119 ag inactive.
C[N+]1(C)[C@@H]2CC[C@H]1CC(OC(=O)C(CO)c1ccccc1)C2 (some centres not stated) was read as MITF inh inactive, GPR151 ag inactive and FBW7 activator inactive.
`C[C@H]1C/C=C/[C@H]2[C@@H]3O[C@]3(C)[C@@H](C)[C@H]3[C@H](Cc4ccccc4)NC(=O)[C@]32OC(=O)O/C=C/[C@](C)(O)C1=O` gave MITF inh inactive, GPR151 ag 11, FBW7 activator inactive, TEAD-YAP inh inactive, GPR151 conf act inactive and GPR119 ag inactive.
`COc1cc(C2C([N+](=O)[O-])=C(N)Oc3c2c(=O)oc2ccccc32)ccc1O` (configuration not stated) gave MITF inh inactive, GPR151 ag 5.7, FBW7 activator inactive, TEAD-YAP inh inactive, GPR151 conf act inactive and GPR119 ag inactive.
`CCN1CCN(Cc2ccccc2Cl)CC1` gave MITF inh inactive, GPR151 ag inactive, FBW7 activator inactive and TEAD-YAP inh inactive.
C=CCOc1ccccc1/C=C/[N+](=O)[O-] was read as MITF inh inactive, GPR151 ag 7.3, FBW7 activator inactive, TEAD-YAP inh inactive, GPR151 conf act inactive and GPR119 ag inactive.
